High-throughput results: PubChem BioAssay, The Scripps Research Institute Molecular Screening Center
Only some compounds are listed: those with a hit (about 3.4% of all), similar ones and a draw of the others.
FBW7 act: FBW7 E3 ligase activators, primary screen, biochemical, AlphaScreen, human | F-box/WD repeat-containing protein 7 (Homo sapiens), Q969H0 | AlphaScreen FBW7–phospho-cyclin E peptide binding, activator screen | normalized activity (activation), % at 26.1 µM | hit rate 0.13% among 650,000; in the data active means normalized activity above about 1.9%;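 further: purified mutant Fbw7 with reduced substrate affinity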
MITF inh: MITF inhibitors, primary screen, biochemical, AlphaScreen, human; hit rate 0.91% among 650,000; inhibition, % at 2.6 µM; Microphthalmia-associated transcription factor (Homo sapiens), O75030; AlphaScreen MITF homodimerization, bead proximity signal; in the data active means inhibition above about 50%
GPR151 activ: activators of human GPR151, primary screen, cell-based, PathHunter beta-arrestin, luminescence; G-protein coupled receptor 151 (Homo sapiens), Q8TDV0; PathHunter beta-arrestin GPR151 cells; activation, % at 11.2 µM; hit rate 1% among 650,000; AID 1508602, 2020; in the data active means activation above about 4.9%
Target sequence (Q8TDV0 whole entry, looked up): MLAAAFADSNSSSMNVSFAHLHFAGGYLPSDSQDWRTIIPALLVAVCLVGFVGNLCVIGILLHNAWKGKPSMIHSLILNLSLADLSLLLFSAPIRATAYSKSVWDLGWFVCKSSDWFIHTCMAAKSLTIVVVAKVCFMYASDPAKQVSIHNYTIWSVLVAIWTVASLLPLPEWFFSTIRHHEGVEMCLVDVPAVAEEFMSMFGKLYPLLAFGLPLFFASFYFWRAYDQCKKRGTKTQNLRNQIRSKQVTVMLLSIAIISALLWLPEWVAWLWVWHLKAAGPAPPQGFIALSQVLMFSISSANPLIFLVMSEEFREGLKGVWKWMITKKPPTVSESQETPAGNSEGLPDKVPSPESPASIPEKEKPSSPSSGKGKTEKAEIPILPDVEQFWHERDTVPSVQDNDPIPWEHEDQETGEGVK
TEAD-YAP block: TEAD-YAP interaction inhibition, primary screen, TEAD-YAP interaction inhibitor project, luminescence, HEK-TIYL cells | AID 1259422, 2018 | TEAD-Gal4/YAP UAS-luciferase luminescence | inhibition, % at 9.12 µM | hit rate 1.4% among 640,000; in the data active means inhibition above about 32%
MITF confirm: MITF inhibitors, retest of hits, confirmation, biochemical, AlphaScreen, triplicate; AlphaScreen MITF homodimerization, biotin/His-MITF beads; shares compounds with MITF inh; inhibition, % at 2.6 µM; hit rate 16% among 4,700;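 active means inhibition above a cutoff derived from the DMSO control wells, cut at about 28% in these data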;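 further: inhibitors lower the bead chemiluminescence by keeping MITF from dimerizing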
AlphaScreen DR: AlphaScreen optical interference compounds, dose response, counter-screen, biochemical, HTS; shares compounds with MITF inh; AlphaScreen optical interference counterscreen, cell-free; IC50, µM; hit rate 6% among 480; call rule not given here
AlphaScreen intf2: AlphaScreen optical interference compounds, counter-screen for MITF inhibitor project, biochemical, triplicate. inhibition, % at 2.6 µM. AID 1259376, 2018. shares compounds with MITF inh. hit rate 7.6% among 4,700. LysRS AlphaScreen counterscreen, signal interference;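 active means inhibition above a cutoff derived from the DMSO control wells, cut at about 30% in these data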
Hits are given with their value; . = inactive; / = no result given.

SMILES	FBW7 act	MITF inh	GPR151 activ	TEAD-YAP block	MITF confirm	AlphaScreen intf2	others
Cc1cc(OCCOCCN2CCOCC2)cc(C(C)C)c1	.	65.0	.	.	.	.
CCOC(=O)c1c(NC(=O)Cc2ccc(OCC)c(OCC)c2)sc(C)c1C	.	.	.	.	/	/
NC(=O)COC(=O)CCC(=O)c1ccc2c(c1)OCCO2	.	.	.	.	/	/
COc1ccc(CN2CCN(Cc3cccc(C)c3)CC2)c(OC)c1	.	68.8	.	.	.	.
O=C(c1ccccc1)N1CCC(N2CCN(Cc3ccccc3)CC2)CC1	.	83.1	.	.	.	.
Cc1cc(C)n(-c2cc(NCCNC(=O)c3ccc(F)cc3F)ncn2)n1	.	.	.	.	/	/
O=S(=O)(c1ccc(C2Nc3ccc(F)cc3C3C=CCC32)cc1)N1CCOCC1 (stereo not given)	.	.	.	.	/	/
OC(COCc1ccc(Cl)cc1)CN1CCCC1 (stereo not given)	.	.	.	.	/	/
Cc1nnc2n1NC(c1ccc(F)cc1)C(C(=O)Nc1ccccc1Cl)S2 (stereo not given)	.	.	.	.	/	/
CCN(CC)C(=O)CSc1nc2ccccc2c(=O)n1CC1CCC(C(=O)NCc2ccccc2Cl)CC1 (stereo not given)	.	.	.	.	/	/
COc1cccc(CN2CCN(Cc3cccc(Br)c3)CC2)c1OC	.	70	.	.	.	.
CC1CCC(NC(=O)C2(C)CCC(=O)N2Cc2ccccc2)CC1 (stereo not given)	.	.	.	.	/	/
NC(=O)Cn1nnc(-c2ccccc2NC(=O)C2CCCCC2)n1	.	84.2	.	.	.	.
O=C(CC1(O)C(=O)Nc2ccc([N+](=O)[O-])cc21)c1ccccc1 (stereo not given)	.	69	.	.	.	.
CC(CCc1ccccc1)NCc1nc2ccsc2c(=O)[nH]1 (stereo not given)	.	52	.	.	.	.
Cn1c(SCc2cc(=O)n3c(n2)sc2ccccc23)nnc1C(F)(F)F	.	60	.	.	79	.	AlphaScreen DR=.
CCc1nnc(NS(=O)(=O)c2ccc(NC(=O)COc3ccccc3)cc2)s1	.	65.4	.	.	.	.
CCCCN1C(=O)c2cccc3c(N4CCCC4)ccc(c23)C1=O	.	.	.	.	/	/
CS(=O)(=O)Nc1ccc(C(=O)NCc2ccccn2)cc1	.	70	.	.	.	.
O=Cc1cc(Cl)ccc1OCCCN1CCN(Cc2ccccc2)CC1	.	57	.	.	.	.
C=CCOc1ccccc1CN1CCC(c2nnc(SCc3ccncc3)n2C)CC1	.	.	.	.	/	/
CCC(=O)Nc1ccc(S(=O)(=O)Nc2nnc(CC)s2)cc1	.	.	.	.	/	/
N/C(=N/OC(=O)c1ccc(Cl)c(Cl)c1)c1nonc1N	.	.	.	.	/	/
COc1cccc(CN2CCN(C3CCCCC3C)CC2)c1OC (stereo not given)	.	86	.	.	.	.
Cc1ccc(Nc2ccc(NC(=O)Cc3ccccc3)cc2)nn1	.	.	.	.	/	/
SMILES	FBW7 act	MITF inh	GPR151 activ	TEAD-YAP block	MITF confirm	AlphaScreen intf2	others
Cc1ccc(Nc2nc(Nc3ccc(C)cc3C)nc(Sc3nnc(C)s3)n2)c(C)c1	.	.	.	.	/	/
CC(=O)Nc1ccc(-c2nc3cc(C)ccc3o2)cc1	.	.	.	.	/	/
CC(C)C(=O)Nc1cc(C(F)(F)F)cc(C(F)(F)F)c1	.	.	.	.	/	/
c1ccc(CCCN2CCN(Cc3ccco3)CC2)cc1	.	55.2	.	.	.	.
COCCn1nnnc1C(c1ccc(OC)c(OC)c1)N1CCCCCC1 (stereo not given)	.	.	.	.	/	/
COc1cccc(C(=O)Nc2ccc(O)c(C(=O)O)c2)c1	.	.	.	.	/	/
CCOC(=O)C1CCN(C(=O)COc2ccc(C)cc2)CC1	.	.	.	.	/	/
CCOC(=O)C1CCN(Cc2ccc(F)cc2)CC1	.	.	.	.	/	/
O=C(NC(=S)N1CCSCC1)c1ccco1	.	.	.	.	/	/
CC1CCC(N2CCN(Cc3ccccc3F)CC2)CC1 (stereo not given)	.	63.1	.	.	.	.
CC#CC(=O)N1CCC(Cc2ccc(OC)cc2)(C(=O)OCC)CC1	.	95.2	.	.	.	.
CC(C)CC(=O)N1CCC(C2(CCc3ccccc3)NC(=O)N(CCN(C)C)C2=O)CC1 (stereo not given)	.	.	.	.	/	/
O=C(CN1CCN(Cc2nc(-c3ccco3)cs2)CC1)N1CCCC1	.	59.9	.	.	.	.
COc1ccc(CCNc2ccnc(-c3cccs3)n2)cc1	.	.	.	.	/	/
COc1ccc([N+](=O)[O-])cc1N(CC(=O)O)S(C)(=O)=O	.	58.7	.	.	.	.
Cc1nc2c(C(=O)NCC3CCCO3)cnn2c(C)c1Cc1ccccc1 (stereo not given)	.	.	.	.	/	/
c1ccc2c(c1)ccc1nnc(-c3c[nH]c4ccccc34)n12	.	.	.	.	/	/
CN(CC(=O)N1CCC2(CC1)OCCO2)c1nnc(N2CCCC2=O)s1	.	.	.	.	/	/
c1ccc(CN2CCN(CCOCCOc3ccccc3)CC2)cc1	.	83	.	.	.	.
Cc1cc(=O)n(C)c(=O)n1CCCNC(C)c1ccccc1 (stereo not given)	.	84	.	.	.	.
O=S(=O)(c1ccccc1)N1CCN(Cc2ccccc2Br)CC1	.	73	.	.	.	.
Cc1sc2ncn(CC(=O)NCC(=O)Nc3ccc4c(c3)OCO4)c(=O)c2c1C	.	55	.	.	.	.
COc1ccc(S(=O)(=O)CCC(=O)Nc2nc3ccc(OC)cc3s2)cc1	.	54	.	.	28	.
Cc1ccc(-n2c(SCC(N)=O)nnc2-c2ccccc2O)c(C)c1	.	.	.	.	/	/
CCOC(=O)CCC(=O)N1CCC(Cn2cnc3ccccc32)CC1	.	59	.	.	.	.
CC(=O)Nc1ccc(Nc2ncnc3nc(Nc4ccc(N5CCOCC5)cc4)[nH]c23)cc1	.	.	.	.	/	/
C[C@H]1NC(=O)[C@H]2CN(C(=O)NCc3ccccc3)CCN2C1=O	.	80.7	.	.	64.7	.	AlphaScreen DR=.
Cc1ccccc1NC(=O)C1(N(Cc2ccccc2)C(=O)Cc2nc(N)n[nH]2)CCCCC1	.	79	.	.	101	101
Fc1ccccc1CN1CCN(Cc2c[nH]c3ccccc23)CC1	.	65.4	.	.	.	.
